PubChem BioAssay (NCI)
Compounds without any hit were thinned out: in the full panel of roughly 79,000, 15% have a hit. A number with no mark means an inactive call. Calls of active or inactive are those of the source. Rule as the data show it: active = growth inhibition above about 70%; inactive = the rest.

assay: NCI Yeast Anticancer Drug Screen. Data for the cln2 rad14 strain (AID 165);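 also: 0% = growth equal to vehicle treated cultures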; details: S. cerevisiae cln2 rad14 strain, at 50.0 µM, stronger effect = higher value
In short: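 Growth of compound-exposed yeast (cln2 rad14 genotype) measured and expressed as inhibition relative to vehicle.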

Compound	growth inhibition
CCCCC#C[I+]c1ccccc1	91.2% (active)
CCOC(=O)C1C(c2cccc(OC)c2O)c2cc3c(cc2OC1(C)N1CCCC1)OCO3 (stereo not drawn)	2.55%
Nc1ncnc2nn(C3OC(CO)C(O)C3O)nc12 (stereo not drawn)	33.1%
Nc1nc(-c2ccc3c(c2)Sc2ccccc2O3)cs1	78.1% (active)
O=C1C=CC(Nc2cccc([N+](=O)[O-])c2)C1Nc1cccc([N+](=O)[O-])c1 (stereo not drawn)	90.7% (active)
O=C(CC(=O)c1ccccc1)CC(=O)c1ccccc1	65.9%
Fc1ccc(CSC(=S)Nc2ccc(Br)cc2)cc1	56.2%
Cc1cc([N+](=O)[O-])c2nnnn2c1	-9.75%
CN(c1ccc(C(N)=O)cc1)c1c(O)c2ccccc2[nH]c1=O	24.9%
O=C(/C=C\c1cccc2ccccc12)c1ccccn1	87.2% (active)
COc1ccc2c(c1)CCc1c(CO)c(COC(=O)NC(C)C)n(C)c1-2	93.5% (active)
O=C1CC(O)CC(=O)C1=C(O)CCCCCCCCCCc1ccccc1 (stereo not drawn)	81.5% (active)
CC1CCN(CCCOC(=O)c2ccccc2)CC1	77% (active)
Cc1ccc(S(=O)(=O)OC2COC3C(OS(=O)(=O)c4ccc(C)cc4)COC23)cc1 (stereo not drawn)	46%
Cc1nn(C(=S)S)c(C)c1N=Nc1cccc(F)c1	24.4%
O=C1C(=Cc2ccccc2O)N=C(c2ccccc2)N1n1c(-c2ccccc2)nc2ccccc2c1=O	50.3%
O=C1/C(=C/c2ccccc2)CNC/C1=C\c1ccccc1	92.5% (active)
Cc1cc(Br)c(P(=O)(O)O)cc1[N+](=O)[O-]	-2.55%
Oc1cc(Cc2ccccc2)c(Cc2ccccc2)cc1O	89.8% (active)
O=S1(=O)CCN(c2ccccc2CC(c2c[nH]c3ccccc23)c2c[nH]c3ccccc23)CC1	86.2% (active)

Compound	growth inhibition
CCCCCC(O)C(C)CO (stereo not drawn)	42.9%
Cc1cc(=O)c2cc(N=Cc3ccc([N+](=O)[O-])o3)ccc2o1	21.2%
CN(C)C(=S)/N=c1\ssc(=S)n1Cc1ccco1	0.45%
O=[N+]([O-])c1ccc2nc(Nc3ccccc3)c(Nc3ccccc3)nc2c1	70.5% (active)
CC(=O)NC(CCC(=O)O)C(=O)O.[NH-]C1CCCCC1[NH-].[Pt+2] (stereo not drawn)	99.4% (active)
CC(=O)Oc1c2c(c(C)c3ccccc13)C(=O)c1cccnc1C2=O	97.8% (active)
C=C1C(=O)OC2C(C)C3C=CC(=O)[C@@]3(C)C(OC(=O)/C(C)=C/C)C1[C@@H]2OC(C)=O (stereo partly drawn)	79.3% (active)
O=C(O)/C=C/c1ccc2c(c1)CC1(Cc3ccccc3C1)C2	83.3% (active)
C(=C\c1ccc(-[n+]2nc(-c3ccccc3)nn2-c2ccccc2)cc1)/c1ccccc1	93.2% (active)
O=CC(O)C(O)C(O)C(O)C(=O)NCCCCCCCCCCCCNC(=O)C(O)C(O)C(O)C(O)C=O (stereo not drawn)	25.2%
CCCCCCCCCCN(CCCCCCCCCC)CC(O)c1cc(-c2ccccc2)nc2ccccc12 (stereo not drawn)	-18.1%
CC1(C)C(=O)C(C(Cl)(Cl)Cl)=C(Cl)C(=O)C1(Cl)Cl	48.8%
Cc1cccc2c1CC1(C2)Cc2c(C)cccc2C1=O (stereo not drawn)	55.5%
Oc1c(Cl)cc(C(c2cc(Cl)c(O)c(Cl)c2)C(c2cc(Cl)c(O)c(Cl)c2)c2cc(Cl)c(O)c(Cl)c2)cc1Cl	92% (active)
Cc1ccc(S(=O)(=O)NC(Cc2ccccc2)C(=O)CCl)cc1 (stereo not drawn)	84.8% (active)
CCOC(=O)/C(C#N)=C/c1coc2cc(C)cc(C)c2c1=O	89.3% (active)
CN(C)/N=C\C1CC=CCC1 (stereo not drawn)	82.9% (active)
NCC(=O)N/N=C/c1ccc([N+](=O)[O-])o1	27.6%
CCc1cc(CC)c(-c2ccco2)c(COC(=O)NC)c1	77.4% (active)

assay: NCI Yeast Anticancer Drug Screen. Data for the bub3 strain (AID 167); details: S. cerevisiae bub3 mutant strain, at 5.0 µM (retest, dose inferred, filed as 0.5), stronger effect = higher value
In short: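 Yeast carrying a defined mutation is treated with each compound, and growth is compared with that of vehicle-exposed cells to give inhibition.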

Compound	growth inhibition
CCCCC#C[I+]c1ccccc1	32%
CCOC(=O)C1C(c2cccc(OC)c2O)c2cc3c(cc2OC1(C)N1CCCC1)OCO3 (stereo not drawn)	1%
Nc1ncnc2nn(C3OC(CO)C(O)C3O)nc12 (stereo not drawn)	0%
Nc1nc(-c2ccc3c(c2)Sc2ccccc2O3)cs1	11%
O=C1C=CC(Nc2cccc([N+](=O)[O-])c2)C1Nc1cccc([N+](=O)[O-])c1 (stereo not drawn)	19%
O=C(CC(=O)c1ccccc1)CC(=O)c1ccccc1	44%
Fc1ccc(CSC(=S)Nc2ccc(Br)cc2)cc1	-6%
Cc1cc([N+](=O)[O-])c2nnnn2c1	-1%
CN(c1ccc(C(N)=O)cc1)c1c(O)c2ccccc2[nH]c1=O	-4%
O=C(/C=C\c1cccc2ccccc12)c1ccccn1	20%
COc1ccc2c(c1)CCc1c(CO)c(COC(=O)NC(C)C)n(C)c1-2	5%
O=C1CC(O)CC(=O)C1=C(O)CCCCCCCCCCc1ccccc1 (stereo not drawn)	30%
CC1CCN(CCCOC(=O)c2ccccc2)CC1	31%
Cc1ccc(S(=O)(=O)OC2COC3C(OS(=O)(=O)c4ccc(C)cc4)COC23)cc1 (stereo not drawn)	0%
Cc1nn(C(=S)S)c(C)c1N=Nc1cccc(F)c1	-1%
O=C1C(=Cc2ccccc2O)N=C(c2ccccc2)N1n1c(-c2ccccc2)nc2ccccc2c1=O	-13%
O=C1/C(=C/c2ccccc2)CNC/C1=C\c1ccccc1	6%
Cc1cc(Br)c(P(=O)(O)O)cc1[N+](=O)[O-]	3%
Oc1cc(Cc2ccccc2)c(Cc2ccccc2)cc1O	-23%
O=S1(=O)CCN(c2ccccc2CC(c2c[nH]c3ccccc23)c2c[nH]c3ccccc23)CC1	14%

Compound	growth inhibition
CCCCCC(O)C(C)CO (stereo not drawn)	0%
Cc1cc(=O)c2cc(N=Cc3ccc([N+](=O)[O-])o3)ccc2o1	-4%
CN(C)C(=S)/N=c1\ssc(=S)n1Cc1ccco1	2%
O=[N+]([O-])c1ccc2nc(Nc3ccccc3)c(Nc3ccccc3)nc2c1	15%
CC(=O)NC(CCC(=O)O)C(=O)O.[NH-]C1CCCCC1[NH-].[Pt+2] (stereo not drawn)	99% (active)
CC(=O)Oc1c2c(c(C)c3ccccc13)C(=O)c1cccnc1C2=O	4%
C=C1C(=O)OC2C(C)C3C=CC(=O)[C@@]3(C)C(OC(=O)/C(C)=C/C)C1[C@@H]2OC(C)=O (stereo partly drawn)	4%
O=C(O)/C=C/c1ccc2c(c1)CC1(Cc3ccccc3C1)C2	85% (active)
C(=C\c1ccc(-[n+]2nc(-c3ccccc3)nn2-c2ccccc2)cc1)/c1ccccc1	86% (active)
O=CC(O)C(O)C(O)C(O)C(=O)NCCCCCCCCCCCCNC(=O)C(O)C(O)C(O)C(O)C=O (stereo not drawn)	-4%
CCCCCCCCCCN(CCCCCCCCCC)CC(O)c1cc(-c2ccccc2)nc2ccccc12 (stereo not drawn)	0%
CC1(C)C(=O)C(C(Cl)(Cl)Cl)=C(Cl)C(=O)C1(Cl)Cl	56%
Cc1cccc2c1CC1(C2)Cc2c(C)cccc2C1=O (stereo not drawn)	21%
Oc1c(Cl)cc(C(c2cc(Cl)c(O)c(Cl)c2)C(c2cc(Cl)c(O)c(Cl)c2)c2cc(Cl)c(O)c(Cl)c2)cc1Cl	99% (active)
Cc1ccc(S(=O)(=O)NC(Cc2ccccc2)C(=O)CCl)cc1 (stereo not drawn)	79% (active)
CCOC(=O)/C(C#N)=C/c1coc2cc(C)cc(C)c2c1=O	-20%
CN(C)/N=C\C1CC=CCC1 (stereo not drawn)	-71%
NCC(=O)N/N=C/c1ccc([N+](=O)[O-])o1	2%
CCc1cc(CC)c(-c2ccco2)c(COC(=O)NC)c1	-8%
